Screening results: PubChem, several laboratories
DSG3 Ab inh = inhibitors of pemphigus antibody binding to DSG3, primary screen, biochemical, bead-based, flow cytometry, scFv-GFP; 0.48% of 310,000 active; DSG3-coupled beads, scFv-anti-DSG3-GFP binding; hits give low values; AID 588358, 2011; binding (percent of control), % at 10 µM;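 active means binding more than 3 SD below its plate's average and above zero; inconclusive means below that plate limit but binding exactly zero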;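 further: hits lower antibody fragment binding to DSG3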
ADAM10 inh = human ADAM10 inhibitors, primary screen, biochemical, QFRET, HTS. inhibition, % at 7 µM. recombinant ADAM10, EDANS/DABCYL FRET peptide cleavage, 3 h. Disintegrin and metalloproteinase domain-containing protein 10 (Homo sapiens), O14672. 0.62% of 370,000 active;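 active means inhibition above a per-campaign cutoff equal to the mean of compounds falling between control-based bounds plus 3 SD, cut at about 20% in these data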;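 further: 0% = DMSO wells while the 100% control is not disclosed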
rCAG binder = binders of r(CAG) RNA repeats, primary screen, biochemical, fluorescence; r(CAG) RNA repeat, TO-PRO-1 dye displacement fluorescence; inhibition, % at 3 µM; 1.3% of 370,000 active; AID 651821, 2012;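 active means inhibition above the plate cutoff, the mean of all test compounds on that plate plus 3 SD, cut at about 35% in these data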;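 further: 0% = DMSO alone and 100% = 100 µM mitoxantrone as full dye displacement; higher means more dye released from RNA so lower well fluorescence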
proKLK7 act = proKLK7 zymogen activators, primary screen, biochemical, fluorescence intensity | Kallikrein-7 (Homo sapiens), P49862 | purified proKLK7, EDANS-DABCYL substrate fluorescence; 100% is mature enzyme control, 0% vehicle | activation, % at 7 µM | 0.9% of 370,000 active | AID 652039, 2013;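 active means activation above the mean of all tested compounds plus 3 SD, computed per campaign excluding outliers beyond control limits, cut at about 13% in these data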
Target sequence (P49862 whole entry, looked up): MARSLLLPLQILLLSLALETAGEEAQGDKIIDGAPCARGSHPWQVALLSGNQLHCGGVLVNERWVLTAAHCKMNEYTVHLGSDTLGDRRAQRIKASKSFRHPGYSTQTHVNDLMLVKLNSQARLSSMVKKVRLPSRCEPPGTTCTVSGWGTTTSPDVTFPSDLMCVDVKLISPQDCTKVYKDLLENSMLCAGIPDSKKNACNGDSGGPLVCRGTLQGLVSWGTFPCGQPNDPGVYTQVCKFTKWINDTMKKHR
MPTP inh = mitochondrial permeability transition pore inhibitors, primary screen, biochemical, isolated mouse mitochondria, absorbance | Ca2+ swelling absorbance, 30 min | inhibition, % at 10 µM | 1.4% of 360,000 active;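 active means inhibition of 50% or more, scaled per plate between neutral and stimulator controls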;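 further: 0% = DMSO wells given calcium and 100% = 1 mM EGTA wells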
ADAM17 inh = ADAM17 inhibitors, primary screen, biochemical, QFRET; Disintegrin and metalloproteinase domain-containing protein 17 (Homo sapiens), P78536; recombinant ADAM17, EDANS/DABCYL FRET peptide cleavage; inhibition, % at 6.95 µM; 0.83% of 370,000 active; AID 720648, 2013;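 active means inhibition above the mean of compounds lying between control limits plus 3 SD, set per campaign, cut at about 8.5% in these data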;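 further: 0% = DMSO-only wells as the low control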
KLK7 act conf = proKLK7 zymogen activators, confirmation, biochemical, fluorescence intensity, triplicate | shares compounds with proKLK7 act | purified proKLK7, EDANS-DABCYL substrate fluorescence; scaled: vehicle 0, mature enzyme 100 | activation, % at 7 µM | 68% of 3,200 active;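 active means activation, as change over the incubation, above the mean of all tested compounds plus 3 SD, cut at about 13% in these data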
EDANS interfere = EDANS-DABCYL substrate optical interference, artefact control for kallikrein-7 zymogen activator project, biochemical, fluorescence intensity, high throughput; activation, % at 7 µM; shares compounds with proKLK7 act; no enzyme, 4 h; solvent 0%, active enzyme control 100%; AID 686952, 2013; 80% of 3,200 active;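 active means activation above the all-compound mean plus 3 SD, ignoring values outside control-based bounds, cut at about 4.8% in these data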;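 further: value is the 4 h activation minus the activation read at time zero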
An asterisk follows results filed as active; i = inactive; ? = inconclusive; . = not tested or not shown. The list is not random: actives were taken first. Their share in the collection is about 4.7%.

SMILES	DSG3 Ab inh	ADAM10 inh	rCAG binder	proKLK7 act	MPTP inh	ADAM17 inh	KLK7 act conf	EDANS interfere
CCOC(=O)[C@@]12CCCC3=C1N(CCC3)C(=O)[C@H]2CC(=O)N1CCC(c2ccccc2)CC1	.	3	-2	0	.	1	.	.
O=C(C1CCCCC1)n1ccc2ccc(-c3ccc4ccn(Cc5ccccc5)c4c3)cc21	.	-37	12	-3	.	-10	.	.
CCOc1ccc(-c2cc(C(=O)O)c3ccccc3n2)cc1	95	i	6	33*	0	i	60*	69*
NC(=S)N/N=C/c1ccccc1OC(=O)c1cc2ccccc2oc1=O	109	-62	3	42*	0	-20	228*	200*
CCC[C@H]1[C@@H](OC(=O)N2CCOCC2)CC[C@@]23CCCN2C(=O)CCC[C@@H]13	.	-14	.	.	.	-2	.	.
N#CCC1(O)C(=O)Nc2ccccc21 (centres undefined)	.	-15	0	0	.	-1	.	.
CC(C)(C)N(Cc1cc2ccccc2[nH]c1=O)C(=O)c1cccc([N+](=O)[O-])c1	93	4	-5	0	1	-2	.	.
COc1cccc(C2Nc3ccccc3C(=O)N2Cc2ccccc2)c1 (centres undefined)	110	i	-5	-4	5	-273	.	.
NC(=O)N/N=C/c1ccccc1OC(=O)c1cc2ccccc2oc1=O	103	-51	2	79*	-5	-18	259*	259*
CC[C@@H](C)[C@H](NC(=O)CNC(=O)Cc1c(C)c2c(cc(C)c3c(C)coc32)oc1=O)C(=O)O	90	i	15	24*	0	-316	-39	-44
NS(=O)(=O)c1cccc(NC(=O)COc2ncnc3c2cnn3-c2ccccc2)c1	100	2	17	0	-2	-2	.	.
Cc1cc(=O)oc2cc(NC(=O)c3ccccc3C(=O)O)ccc12	112	i	-1	54*	-1	i	14*	16*
O=S(=O)(Nc1nc2ccccc2nc1NCC1CCCO1)c1ccccc1 (centres undefined)	92	-83	18	3	2	-34	.	.
CSc1nc2ccc(NS(=O)(=O)c3c(Cl)cccc3Cl)cc2s1	126	0	24	-1	1	5	.	.
COc1ccc(OC)c(NC(=O)c2ccccc2N(Cc2ccccc2)C(=O)C(C)Cl)c1 (centres undefined)	.	-53	5	0	.	-8	.	.
COc1ccc(-c2cc(-c3ccccc3)n3ncnc3n2)cc1	98	i	-1	30*	-2	i	25*	-24
COc1ccc2cc3cc(C(=O)NC(C)C)oc3nc2c1	.	i	1	35*	0	i	78*	83*
COc1cccc(C(=O)N[C@H](C(=O)N2CCC[C@H]2C(=O)NCc2ccccc2)c2ccccc2)c1	.	0	1	0	.	-4	.	.
COc1ccc(C2Nc3ccccc3C(=O)N2NS(=O)(=O)c2ccccc2)cc1 (centres undefined)	29	-163	0	17*	-1	-60	9	7.7*
COc1ccccc1CN(C)C(=O)c1cc(C)nc2ccccc12	109	-5	-2	-1	0	2	.	.
CCOc1ccc(-c2cc(C(=O)NCCCN3CCN(CC)CC3)c3ccccc3n2)cc1	100	i	-1	57*	1	-385	-17	-20
O=c1[nH]c(Nc2ccccn2)cc2ccccc12	98	i	2	22*	0	-172	21*	21*
CCCn1c(-c2ccc[nH]c2=O)nc2cc(C)c(C)cc21	98	i	3	18*	0	-436	38*	41*
COc1ccc(NC(=O)Nc2cc(C)cc(C)c2)cn1	118	-9	-10	0	19	0	.	.
Cc1cc(=O)[nH]c2cc(O)ccc12	81	i	-4	-124	0	i	.	.
SMILES	DSG3 Ab inh	ADAM10 inh	rCAG binder	proKLK7 act	MPTP inh	ADAM17 inh	KLK7 act conf	EDANS interfere
N#Cc1c(C(F)(F)F)cc(C2CC2)[nH]c1=O	104	i	3	18*	0	i	16*	23*
C[C@@H]1CN([C@@H](C)CO)C(=O)c2cc(Br)cnc2O[C@@H]1CN(C)C(=O)CN(C)C	104	-8	-1	0	0	-5	.	.
CN(C)c1ccc(Nc2ncnc3ccc(Br)cc23)cc1	122	-3	7	0	-1	1	.	.
COc1ccc(-c2csc(NC(=O)c3ccc(S(=O)(=O)N4CCc5ccccc5C4)cc3)n2)c(OC)c1	90	-5	13	55*	0	0	59*	79*
CCN(CC(=O)Nc1ccccc1C(F)(F)F)C(=O)CN1C(=O)NC2(CCCC2)C1=O	98	-1	0	0	-1	1	.	.
COc1cc(OC)c2c(C)c(Cl)c(=O)oc2c1	98	i	2	15*	0	i	78*	72*
CCNC(=O)OCc1cn(-c2ccc(Cl)cc2)nn1	97	-5	0	0	-1	-4	.	.
O=C(CCCCCn1c(=S)[nH]c2ccc(N3CCOCC3)cc2c1=O)NCc1cccc(Cl)c1	109	-22	1	17*	-6	-13	-32	-38
O=S(=O)(Nc1ncnc2sc3c(c12)CCC3)c1cc(F)ccc1F	98	-13	3	0	3	-3	.	.
COc1ccc2[nH]c(C)c(C(=O)CN3CCc4cc(OC)c(OC)cc4C3)c2c1	105	-53	-2	17*	1	-19	9	8.4*
CSc1ccc(-c2cccc3nncn23)cc1	.	i	1	21*	1	i	26*	25*
Cc1cc(Cl)ccc1OCC(=O)NCCCCc1ccccc1	114	5	-5	0	1	5	.	.
COc1cc2ccc(=O)oc2c(O[C@@H]2O[C@H](CO)[C@@H](O)[C@H](O)[C@H]2O)c1O	102	i	-1	68*	1	i	69*	67*
